DAX1 inh-1: inhibitors of human orphan nuclear receptor DAX1 (NR0B1); hit rate 0.99% among 340,000; HEK293 Gal4-DAX1 luciferase reporter, luminescence; P51843; inhibition, % at 6.75 µM;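 active = inhibition above the mean over all tested compounds plus 3 SD, cut at about 4.2% in these data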;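 note: 0% = DAX1-transfected cells with DMSO and 100% = empty-vector control cells with DMSO; inhibition shows as a rise in luminescence from relieved DAX1 repression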
Target sequence (P51843 207-470 limits assumed): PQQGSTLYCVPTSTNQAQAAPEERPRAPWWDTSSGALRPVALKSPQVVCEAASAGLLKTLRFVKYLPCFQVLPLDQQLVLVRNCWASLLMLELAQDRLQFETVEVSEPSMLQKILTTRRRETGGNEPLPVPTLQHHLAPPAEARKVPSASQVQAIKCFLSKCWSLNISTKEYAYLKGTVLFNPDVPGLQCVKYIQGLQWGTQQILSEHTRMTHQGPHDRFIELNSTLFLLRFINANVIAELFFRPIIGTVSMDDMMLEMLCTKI
hgDAF-12 ag: agonists of H. glycines DAF-12 nuclear receptor. HEK293 GAL4-hgDAF12 UAS-luciferase reporter, agonist luminescence; normalized to butyrate control. activation, % at 6.8 µM. hit rate 1.8% among 370,000. AID 687014;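 active = activation above a cutoff set at the mean of all screened compounds plus 3 SD, cut at about 10% in these data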;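 note: 0% = DMSO wells and 100% = sodium butyrate wells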
DAX1 inh-2: inhibitors of DAX1 repression of SF-1 activated StAR promoter. HEK293T StAR-luciferase reporter, SF-1/DAX-1 repression relief. inhibition, % at 6.8 µM. hit rate 1.1% among 370,000;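 active = inhibition above the mean over all tested compounds plus 3 SD, cut at about 3.6% in these data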;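 note: 0% = DAX-1 cells with DMSO and 100% = cells lacking DAX-1 with DMSO; higher inhibition means more luminescence from relief of DAX-1 repression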
hcDAF-12 act: activates DAF-12 receptor from parasite H. contortus; HEK293 hcDAF-12 lit1-tk-luc reporter, luminescence; 0% DMSO, 100% Δ7-dafachronic acid; activation, % at 6.8 µM; hit rate 1.4% among 370,000; AID 652067;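 active = activation above the mean of all tested compounds plus 3 SD, cut at about 5.5% in these data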;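 note: 100% = response to 3 µM Δ7-dafachronic acid high control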
ssDAF12 agonist: S. stercoralis DAF-12 activation, primary screen; AID 652126; hit rate 1% among 370,000; activation, % at 6.8 µM; HEK293 ssDAF-12/GRIP1 lit1-tk-luc reporter, luminescence; % of 3 µM dafachronic acid response;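 active = activation above the mean over all tested compounds plus 3 SD, cut at about 0.9% in these data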;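 note: 0% = DMSO-only wells and 100% = 3 µM delta7-dafachronic acid wells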
DAX1 inh confirm: NR0B1 (human) inhibition, confirmation; shares compounds with DAX1 inh-2; HEK293T StAR-promoter luciferase reporter, SF-1/DAX-1 repression; inhibition, % at 6.8 µM; hit rate 87% among 2,400;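 active = inhibition above the average of every tested compound plus 3 SD, cut at about 3.8% in these data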;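 note: 0% = DAX-1 cells with DMSO and 100% = no DAX-1 control cells with DMSO; active compounds raise luminescence by relieving repression of the StAR reporter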
Target sequence (P51843 whole entry, looked up): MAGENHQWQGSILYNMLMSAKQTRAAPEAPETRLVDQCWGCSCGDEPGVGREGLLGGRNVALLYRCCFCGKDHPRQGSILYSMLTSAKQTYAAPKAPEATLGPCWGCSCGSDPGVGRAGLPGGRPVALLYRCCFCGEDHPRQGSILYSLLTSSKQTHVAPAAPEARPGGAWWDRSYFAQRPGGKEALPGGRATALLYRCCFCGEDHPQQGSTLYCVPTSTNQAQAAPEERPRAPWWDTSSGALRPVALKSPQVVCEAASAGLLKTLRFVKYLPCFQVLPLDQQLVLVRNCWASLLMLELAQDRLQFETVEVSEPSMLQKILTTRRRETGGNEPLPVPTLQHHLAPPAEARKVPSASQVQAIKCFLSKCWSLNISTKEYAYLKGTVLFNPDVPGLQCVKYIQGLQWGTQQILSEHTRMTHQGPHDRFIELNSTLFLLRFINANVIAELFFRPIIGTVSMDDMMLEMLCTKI
SF1 AF2mut Luc: counter-screen for DAX1 inhibitors: nonselective inhibitors with SF-1 AF2 mutant | shares compounds with DAX1 inh-2 | HEK293 StAR-luciferase, luminescence | inhibition, % at 6.8 µM | hit rate 78% among 2,400;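 active = inhibition above the mean of all tested compounds plus 3 SD, cut at about 3% in these data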;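 note: 0% = DAX-1 transfected cells with DMSO and 100% = cells without DAX-1 with DMSO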
LXRb hcDAF ctr: activates human LXR-beta, counter-screen for hcDAF-12 agonists; HEK293 Gal4-LXR tk-luc reporter, luminescence, 24 h; normalized: DMSO 0%, positive control 100%; shares compounds with hcDAF-12 act; 3,400 tested, under 10 active; AID 743027; activation, % at 6.8 µM;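 active = mean percent activation of the reporter above a cutoff set as the average over tested compounds plus their standard deviation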
hcDAF12 ag: hcDAF-12 agonism, confirmation assay | shares compounds with hcDAF-12 act | activation, % at 6.8 µM | hit rate 61% among 3,400 | HEK293 hcDAF-12 lit1-tk-luc reporter, luminescence; % of Δ7-dafachronic acid response;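 active = mean activation across triplicate tests above the threshold derived from the earlier primary screen, cut at about 5.5% in these data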;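 note: 0% = DMSO only wells and 100% = 3 µM Δ7-dafachronic acid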
hgDAF12 conf: confirmation of H. glycines DAF-12 agonists | shares compounds with hgDAF-12 ag | HEK293 GAL4-hgDAF12 luciferase reporter, agonist mode; percent of butyrate response | activation, % at 6.8 µM | hit rate 80% among 3,300 | AID 743050;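 active = mean activation over triplicate wells above the hit cutoff derived from the earlier primary screen, cut at about 11% in these data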;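 note: 0% = DMSO low control and 100% = 2 mM sodium butyrate high control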
LXR ag 2: LXR-beta agonism as DAF-12 counter-screen; shares compounds with hgDAF-12 ag; HEK293 Gal4-LXR luciferase reporter, 24 h; activation, % at 6.8 µM; 3,300 tested, under 10 active;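 active = mean activation of the triplicate above a set limit carried over from the primary screen, none filed active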
* hit, by the source's call; · = not tested or not shown. Shown are actives, neighbours in structure and some others; about 4.1% of the full set was active somewhere.

SMILES | DAX1 inh-1 | hgDAF-12 ag | DAX1 inh-2 | hcDAF-12 act | ssDAF12 agonist | DAX1 inh confirm | SF1 AF2mut Luc | hgDAF12 conf | LXR ag 2 | others
c1ccc2c(C3=NNC(=NC4CC4)SC3)c[nH]c2c1 | 0 | 20* | 7.0* | 14* | 2.1* | 19* | 7.1* | 13* | 1 | LXRb hcDAF ctr=2;hcDAF12 ag=7.6*
CC1CCc2c(C(=O)Nc3nccs3)csc2C1 (centres undefined) | -1 | 8 | 0 | 0 | -1 | · | · | · | ·
Cc1csc(NC(=O)COc2ccc3c(c2)CCC3)n1 | 2 | 14* | 4.7* | 4 | 0 | 9.6* | 8.5* | 17* | 1
c1ccc2sc(-n3cc(C4CCCCC4)nn3)nc2c1 | · | 26* | 9.2* | 6.6* | 1.3* | 15* | 8.7* | 25* | 1 | LXRb hcDAF ctr=1;hcDAF12 ag=5.9*
CCN(CC)c1ccc(NC(=O)/C=C\c2ccccc2Cl)cc1 | 1 | 7 | 1 | -1 | -2 | · | · | · | ·
Cc1cnc(NC(=O)CN2C(=O)C3CC=CCC3C2=O)s1 (centres undefined) | 4 | 2 | 1 | -1 | -1 | · | · | · | ·
CCn1c(COc2ccc(Cl)cc2)nnc1SCC(=O)Nc1ccccc1-c1ccccc1 | · | -2 | -3 | -4 | -2 | · | · | · | ·
O=C(Nc1c(-c2ccccc2)nc2ncccn12)C1CC1 | · | -3 | 1 | 1 | -1 | · | · | · | ·
Cc1ccc(-c2cn3cccc(C)c3n2)cc1 | 0 | 15* | 9.2* | 16* | 3.8* | 17* | 7.9* | 21* | 1 | LXRb hcDAF ctr=2;hcDAF12 ag=17*
CCOC(=O)c1cnc(SCc2ccccc2)nc1N | 3 | 16* | 5.4* | 4 | -1 | 10* | 6.6* | 16* | 1
CCOC1=C/C(=C/c2c(N)n3nc(-c4ccccc4)sc3nc2=O)C=CC1=O | · | 8 | -1 | 1 | 0 | · | · | · | ·
CC(=O)N(C)c1ccc(N=Nc2c(C)[nH]n(C(N)=S)c2=O)cc1 | 4 | 16* | 4.8* | 6.5* | 0 | 12* | 5.3* | 17* | 1
CC(=O)c1ccc(NC(=O)NC2CCCCCCC2)cc1 | 2 | 14* | 12* | 5 | 0 | 13* | 7.4* | 16* | 1
Cc1c(Cl)ccc2sc(NC(=O)c3ccco3)nc12 | 3 | 21* | 6.0* | 10* | 1.2* | 12* | 8.7* | 21* | 1 | LXRb hcDAF ctr=2;hcDAF12 ag=9.9*
Cc1ccc2nc(-c3cccc(N)c3)oc2c1 | 0 | 15* | 5.4* | 6.4* | 0 | 15* | 6.8* | 16* | 1
O=C(NC1CCCCC1)c1ccc(-c2ccccc2[N+](=O)[O-])o1 | 3 | 15* | 9.3* | 7.9* | 1.1* | 8.9* | 5.5* | 14* | 1 | LXRb hcDAF ctr=1;hcDAF12 ag=7.3*
COc1ccccc1C(=O)O/N=C(\N)c1ccc(Cl)cc1 | 2 | 18* | 5.0* | 9.2* | 1.4* | 1 | 3 | 14* | 1 | LXRb hcDAF ctr=1;hcDAF12 ag=6.3*
COc1ccccc1CNC(=O)Nc1nc(C(N)CCc2ccccc2)cs1 (centres undefined) | · | 1 | 0 | -1 | -1 | · | · | · | ·
O=C(NCCOc1ccccc1Cl)c1ncn[nH]1 | 1 | 1 | 0 | -1 | -2 | · | · | · | ·
CCCCOCCCNC(=O)C[C@H]1C(=O)N(Cc2ccc(OC)cc2)C2=CCCC[C@@]21C(=O)OCC | · | 3 | -1 | -1 | -2 | · | · | · | ·
COc1ccc(-c2cn3cc(C)ccc3n2)cc1OC | -1 | 19* | 4.9* | 4 | 0 | 12* | 6.6* | 18* | 1
CN(C)c1ccc(C=Cc2cnccn2)cc1 | -1 | 18* | 6.7* | 5 | 0 | 16* | 9.8* | 16* | 1
C/C(=N/NC(=O)c1ccc2c(c1)OCO2)c1ccc(NC(=O)c2ccc(F)cc2)cc1 | 2 | 14* | 5.8* | 5.7* | -1 | 6.3* | 2 | 6 | 0
Cc1ccc(Nc2nc3ccccc3s2)cc1 | 3 | 26* | 4.7* | 9.7* | 2.4* | 15* | 7.3* | 24* | 1 | LXRb hcDAF ctr=2;hcDAF12 ag=7.9*
CCC(=O)Nc1cccc(-c2nc3ccc(C)cc3o2)c1 | 3 | 5 | 1 | 2 | 0 | · | · | · | ·
SMILES | DAX1 inh-1 | hgDAF-12 ag | DAX1 inh-2 | hcDAF-12 act | ssDAF12 agonist | DAX1 inh confirm | SF1 AF2mut Luc | hgDAF12 conf | LXR ag 2 | others
Cc1ccc(Cc2c(-c3ccc(Br)cc3)nc3cc(C)ccn23)cc1 | 4 | 14* | 7.5* | 4 | 0 | 3.7* | 2 | 1 | 0
O=C(NN=C1C2CC3CC(C2)CC1C3)c1cccs1 | 3 | 14* | 7.4* | 5 | 0 | 3 | 1 | 1 | 0
CCCCOC(=O)c1nnc(-c2ccc(Cl)cc2)o1 | 0 | 2 | 0 | 0 | -1 | · | · | · | ·
COc1ccc(CN2C(=O)CN(S(C)(=O)=O)CC2(C)c2nnnn2C2CCCCC2)cc1 (centres undefined) | · | 0 | -1 | 0 | -1 | · | · | · | ·
CCN(CC)CCN(C(=O)CCOc1ccccc1)c1nc2ccc(F)cc2s1 | 0 | 2 | 1 | 2 | -1 | · | · | · | ·
CCNCC(=O)N1c2ccccc2CCc2ccc(NC(=O)OCC)cc21 | 1 | · | · | · | · | · | · | · | ·
COc1ccc(-c2noc(C3CCCN(C(=O)Nc4ccc5c(c4)OCO5)C3)n2)cc1 (centres undefined) | · | 9 | 0 | 0 | -1 | · | · | · | ·
COc1ccc2oc(C(=O)Nc3nc(C)cs3)c(C)c2c1 | 1 | 21* | 6.9* | 9.9* | 1.1* | 10* | 6.6* | 20* | 1 | LXRb hcDAF ctr=2;hcDAF12 ag=12*
COc1ccc([C@H]2OC(=O)C[C@H]2C(=O)N2CCN(c3ccccc3Cl)CC2)cc1OC | · | -1 | 0 | -2 | -1 | · | · | · | ·
Cc1cccnc1Nc1nc(-c2ccc(O)cc2O)cs1 | 0 | 1 | 0 | 1 | 0 | · | · | · | ·
O=C(Nc1ccccc1F)NC1CCCCCCC1 | 2 | 13* | 4.5* | 3 | 0 | 7.2* | 4.1* | 10 | 0

Screening data: PubChem, The Scripps Research Institute Molecular Screening Center
